According to PubChem BioAssay AID1159580 (chemical genetic matrix, 2015):
The whole screen tested about 5,500 compounds, of which about 2,000 (36%) were called active. Not shown: some 18% with an inconclusive outcome. Rule as the data show it: active = normalized growth mostly below about 0.91 (no sharp cut-off); inconclusive = no clear call, values can overlap the other calls; inactive = mostly above about 0.92. This is one part of the list.

Assay: chemical genetic growth profiling, strain panel (AID 1159580);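 also: tested at 20 µM; growth read once vehicle control cultures reached saturation at 30 °C; 1 = growth at the plate median or of vehicle wells; lower values mean less growth of the strain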
Settings: growth OD
[1] = S. cerevisiae deletion strains, locus YDL101C, strain DUN1, hits give low values
[2] = S. cerevisiae deletion strains, locus YHR030C, strain SLT2, hits give low values
[3] = S. cerevisiae deletion strains, locus YAL013W, strain DEP1, hits give low values
[4] = S. cerevisiae deletion strains, locus YBR229C, strain ROT2, hits give low values
[5] = S. cerevisiae deletion strains, locus YCL061C, strain MRC1, hits give low values
[6] = S. cerevisiae deletion strains, locus YDR150W, strain NUM1, hits give low values
[7] = S. cerevisiae deletion strains, locus YEL061C, strain CIN8, hits give low values
[8] = S. cerevisiae deletion strains, locus YGR078C, strain PAC10, hits give low values
[9] = S. cerevisiae deletion strains, locus YHR087W, strain rtc3, hits give low values
[10] = S. cerevisiae deletion strains, locus YJR043C, strain POL32, hits give low values
[11] = S. cerevisiae deletion strains, locus YJR075W, strain HOC1, hits give low values
[12] = S. cerevisiae deletion strains, locus YLR039C, strain RIC1, hits give low values
[13] = S. cerevisiae deletion strains, locus YLR058C, strain SHM2 (second series), hits give low values
[14] = S. cerevisiae deletion strains, locus YLR085C, strain ARP6, hits give low values
[15] = S. cerevisiae deletion strains, locus YLR262C, strain YPT6, hits give low values
[16] = S. cerevisiae deletion strains, locus YML094W, strain GIM5, hits give low values
[17] = S. cerevisiae deletion strains, locus YMR219W, strain ESC1, hits give low values
[18] = S. cerevisiae deletion strains, locus YMR263W, strain SAP30, hits give low values
[19] = S. cerevisiae deletion strains, locus YNL153C, strain GIM3, hits give low values
[20] = S. cerevisiae deletion strains, locus YNL298W, strain CLA4 (second series), hits give low values
[21] = S. cerevisiae deletion strains, locus YNL322C, strain KRE1, hits give low values
[22] = S. cerevisiae deletion strains, locus YNR030W, strain Alg12, hits give low values
[23] = S. cerevisiae deletion strains, locus YOL006C, strain TOP1, hits give low values
[24] = S. cerevisiae deletion strains, locus YPL055C, strain LGE1, hits give low values
[25] = S. cerevisiae deletion strains, locus YPL241C, strain CIN2, hits give low values
[26] = S. cerevisiae deletion strains, locus YPR135W, strain CTF4, hits give low values
[27] = S. cerevisiae strains, strain wild type, hits give low values
[28] = S. cerevisiae deletion strains, locus YJL187C, strain SWE1, hits give low values
[29] = S. cerevisiae deletion strains, locus YMR307W, strain GAS1, hits give low values
[30] = S. cerevisiae deletion strains, locus YDL134C, strain PPH21, hits give low values
[31] = S. cerevisiae deletion strains, locus YKL190W, strain CNB1, hits give low values
[32] = S. cerevisiae deletion strains, locus YGR229C, strain SMI1, hits give low values

Measured: normalized growth

COc1ccccc1N1CCN(C(=O)C(C)c2ccc(CC(C)C)cc2)CC1 (stereo not given)
inactive: S. cerevisiae deletion strains, locus YAR019C, strain CDC15, hits give low values 0.978 | S. cerevisiae deletion strains, locus YBL105C, strain PKC1, hits give low values 0.983 | S. cerevisiae deletion strains, locus YBR135W, strain CKS1, hits give low values 0.978 | S. cerevisiae deletion strains, locus YBR136W, strain MEC1, hits give low values 0.984 | S. cerevisiae deletion strains, locus YBR160W, strain CDC28, hits give low values 0.975 | S. cerevisiae deletion strains, locus YDL017W, strain CDC7, hits give low values 0.981 | S. cerevisiae deletion strains, locus YDL028C, strain MPS1, hits give low values 0.97 | [1] 0.974 | S. cerevisiae deletion strains, locus YDL108W, strain KIN28, hits give low values 0.968 | S. cerevisiae deletion strains, locus YDL132W, strain cdc53, hits give low values 0.988 | S. cerevisiae deletion strains, locus YDL214C, strain PRR2, hits give low values 0.932 | S. cerevisiae deletion strains, locus YDR052C, strain DBF4, hits give low values 0.99 | S. cerevisiae deletion strains, locus YDR054C, strain cdc34, hits give low values 0.975 | S. cerevisiae deletion strains, locus YDR226W, strain ADK1, hits give low values 0.966 | S. cerevisiae deletion strains, locus YDR477W, strain SNF1, hits give low values 0.921 | S. cerevisiae deletion strains, locus YER123W, strain YCK3, hits give low values 0.923 | S. cerevisiae deletion strains, locus YER133W, strain GLC7, hits give low values 0.954 | S. cerevisiae deletion strains, locus YFL009W, strain cdc4, hits give low values 0.967 | S. cerevisiae deletion strains, locus YFL029C, strain CAK1, hits give low values 0.977 | S. cerevisiae deletion strains, locus YFR003C, strain YPI1, hits give low values 0.983 | S. cerevisiae deletion strains, locus YFR019W, strain FAB1, hits give low values 0.947 | S. cerevisiae deletion strains, locus YFR028C, strain CDC14, hits give low values 0.986 | S. cerevisiae deletion strains, locus YGR040W, strain KSS1, hits give low values 0.936 | S. cerevisiae deletion strains, locus YGR052W, strain FMP48, hits give low values 0.944 | S. cerevisiae deletion strains, locus YGR092W, strain DBF2, hits give low values 0.938 | S. cerevisiae deletion strains, locus YHR079C, strain IRE1, hits give low values 0.93 | S. cerevisiae deletion strains, locus YHR082C, strain KSP1, hits give low values 0.939 | S. cerevisiae deletion strains, locus YHR205W, strain SCH9, hits give low values 0.861 | S. cerevisiae deletion strains, locus YIL147C, strain SLN1, hits give low values 0.981 | S. cerevisiae deletion strains, locus YJL095W, strain BCK1, hits give low values 0.91 | S. cerevisiae deletion strains, locus YJL128C, strain PBS2, hits give low values 0.977 | S. cerevisiae deletion strains, locus YJL157C, strain FAR1, hits give low values 0.968 | S. cerevisiae deletion strains, locus YJR016C, strain ILV3, hits give low values 0.983 | S. cerevisiae deletion strains, locus YJR066W, strain TOR1 (second series), hits give low values 0.946 | S. cerevisiae deletion strains, locus YJR066W, strain TOR1, hits give low values 0.873 | S. cerevisiae deletion strains, locus YKL048C, strain ELM1, hits give low values 0.978 | S. cerevisiae deletion strains, locus YKL067W, strain YNK1, hits give low values 0.933 | S. cerevisiae deletion strains, locus YKL101W, strain HSL1, hits give low values 0.926 | S. cerevisiae deletion strains, locus YKL193C, strain SDS22, hits give low values 0.976 | S. cerevisiae deletion strains, locus YKL203C, strain TOR2, hits give low values 1.01 | S. cerevisiae deletion strains, locus YLR133W, strain CKI1, hits give low values 0.943 | S. cerevisiae deletion strains, locus YLR403W, strain SFP1, hits give low values 0.95 | S. cerevisiae deletion strains, locus YML070W, strain DAK1, hits give low values 0.933 | S. cerevisiae deletion strains, locus YMR001C, strain CDC5, hits give low values 0.972 | S. cerevisiae deletion strains, locus YMR205C, strain PFK2 (second series), hits give low values 0.945 | S. cerevisiae deletion strains, locus YMR277W, strain FCP1, hits give low values 0.966 | S. cerevisiae deletion strains, locus YNL006W, strain LST8, hits give low values 0.964 | S. cerevisiae deletion strains, locus YNL020C, strain ARK1, hits give low values 0.942 | S. cerevisiae deletion strains, locus YNL161W, strain CBK1, hits give low values 0.981 | S. cerevisiae deletion strains, locus YNL183C, strain NPR1, hits give low values 0.963 | S. cerevisiae deletion strains, locus YNL207W, strain RIO2, hits give low values 0.983 | S. cerevisiae deletion strains, locus YNL222W, strain SSU72, hits give low values 0.969 | S. cerevisiae deletion strains, locus YNL307C, strain MCK1 (second series), hits give low values 0.924 | S. cerevisiae deletion strains, locus YOL078W, strain AVO1, hits give low values 0.977 | S. cerevisiae deletion strains, locus YOL136C, strain PFK27, hits give low values 0.909 | S. cerevisiae deletion strains, locus YOR061W, strain CKA2, hits give low values 0.937 | S. cerevisiae deletion strains, locus YOR119C, strain RIO1, hits give low values 0.951 | S. cerevisiae deletion strains, locus YOR231W, strain MKK1, hits give low values 0.904 | S. cerevisiae deletion strains, locus YOR329C, strain SCD5, hits give low values 0.98 | S. cerevisiae deletion strains, locus YPL031C, strain PHO85, hits give low values 0.93 | S. cerevisiae deletion strains, locus YPL153C, strain RAD53, hits give low values 0.919 | S. cerevisiae deletion strains, locus YPL204W, strain HRR25, hits give low values 0.915 | S. cerevisiae deletion strains, locus YPL209C, strain IPL1, hits give low values 0.981 | S. cerevisiae deletion strains, locus YPL256C, strain CLN2, hits give low values 0.877 | S. cerevisiae deletion strains, locus YPR025C, strain CCL1, hits give low values 0.983 | S. cerevisiae deletion strains, locus YPR106W, strain ISR1, hits give low values 0.961 | S. cerevisiae deletion strains, locus YPR111W, strain DBF20, hits give low values 0.95 | S. cerevisiae deletion strains, strain NNK1, hits give low values 0.965 | S. cerevisiae deletion strains, strain TSCII, hits give low values 0.965
active: [2] 0.802 | S. cerevisiae deletion strains, locus YLR113W, strain HOG1, hits give low values 0.829

COc1ccccc1N1CCN(C(=O)Nc2cc(Cl)cc(Cl)c2)CC1
active: [2] 0.434 | [14] 0.511 | [16] 0.823 | [20] 0.715 | [22] 0.877 | [24] 0.761 | [25] 0.716
inactive: [3] 0.934 | [4] 0.988 | [5] 0.927 | [1] 0.967 | [6] 0.854 | [7] 0.914 | [8] 0.965 | [9] 0.97 | [10] 0.971 | [11] 0.986 | [12] 1.09 | [13] 1 | [15] 1.05 | [17] 1 | [18] 0.937 | [19] 0.975 | [21] 0.984 | [23] 0.857 | [26] 0.667 | [27] 0.922

COc1ccccc1N1CCN(C(=O)C(C)Nc2ccccn2)CC1 (stereo not given)
active: [25] 1.24 [resistant]
inactive: [3] 0.994 | [4] 1 | [1] 0.985 | [6] 0.986 | [7] 1.01 | [8] 0.986 | [2] 0.952 | [9] 1.01 | [28] 0.994 | [10] 1 | [11] 1.02 | [12] 0.997 | [13] 0.996 | [14] 1.04 | [15] 0.996 | [16] 0.984 | [17] 0.999 | [18] 1.04 | [29] 1.09 | [19] 1.02 | [20] 0.997 | [21] 0.999 | [22] 1 | [24] 1.01 | [26] 1

COc1cc(NC(=S)N2CCN(c3ccccc3OC)CC2)c(OC)cc1Cl
inactive: [3] 1.01 | [4] 0.992 | [5] 0.984 | [1] 1 | [30] 1.01 | [6] 0.92 | [7] 1 | [8] 1.01 | [2] 0.95 | [9] 1.01 | [28] 0.997 | [10] 0.984 | [11] 0.999 | [31] 1.02 | [12] 0.949 | [13] 1.01 | [14] 1.14 | [15] 0.962 | [16] 0.995 | [17] 1 | [18] 0.924 | S. cerevisiae deletion strains, locus YNL128W, strain TEP1, hits give low values 1.02 | [19] 0.98 | [20] 1 | [21] 0.997 | [22] 1.01 | [24] 0.9 | [25] 0.895 | [26] 0.966

O=C(Nc1ccc(Cl)cc1)N1CCN(c2ncccc2C(F)(F)F)CC1
inactive: [3] 0.996 | [4] 0.979 | [1] 0.956 | [30] 0.955 | [6] 0.978 | [7] 0.976 | [8] 0.939 | [2] 0.713 | [9] 0.939 | [10] 0.97 | [11] 0.908 | [12] 1.04 | [13] 0.968 | [14] 0.944 | [15] 0.978 | [16] 0.957 | [17] 0.976 | [18] 0.969 | [29] 0.805 | [19] 0.946 | [20] 0.893 | [21] 0.988 | [22] 0.956 | [23] 0.782 | [24] 0.943 | [25] 0.92 | [26] 1.04

COc1ccccc1N1CCN(C(=O)c2cccs2)CC1
inactive: [3] 0.998 | [4] 1.01 | [1] 0.991 | [30] 0.959 | [6] 1.04 | [7] 1.01 | [8] 1 | [32] 0.993 | [2] 0.963 | [9] 0.985 | [10] 1.01 | [11] 1.03 | [31] 0.99 | [12] 1.01 | [13] 0.984 | [14] 0.889 | [15] 1.13 | [16] 0.972 | [17] 0.988 | [18] 1.02 | [29] 0.849 | [19] 1.04 | [20] 0.981 | [21] 0.993 | [22] 0.957 | [24] 0.99 | [25] 0.957 | [26] 1.1 | [27] 0.993

COc1ccccc1N1CCN(CCCCN2C(=O)c3ccccc3C2=O)CC1
inactive: [3] 1 | S. cerevisiae deletion strains, locus YAL040C, strain CLN3, hits give low values 0.99 | S. cerevisiae deletion strains, locus YCL061C, strain MRC1 (second series), hits give low values 0.995 | S. cerevisiae deletion strains, locus YDR363W, strain ESC2, hits give low values 0.963 | S. cerevisiae deletion strains, locus YER002W, strain NOP16, hits give low values 1.01 | [8] 0.985 | [32] 1.02 | [11] 0.993 | [18] 1 | [19] 0.99 | S. cerevisiae deletion strains, locus YNL175C, strain NOP13, hits give low values 0.979 | S. cerevisiae deletion strains, locus YNL197C, strain WHI3, hits give low values 0.981 | S. cerevisiae deletion strains, locus YNL224C, strain SQS1, hits give low values 1 | S. cerevisiae deletion strains, locus YOR083W, strain WHI5 (second series), hits give low values 0.985 | [24] 0.971 | [25] 1
